KB-V1 cytotox: qHTS assay for MDR1-selective chemotherapeutics: Primary screen using the drug-selected MDR subline cells KB-V1; KB-V1 MDR cells viability, CellTiter-Glo, 72 h; Potency, µM (titrated, usually from 46.1 µM), hits mostly cytotoxic; 400,000 tested, 3.4% active; also: potency is read from the fitted curve at half-maximal effect; % is scaled to controls: 0 for no effect and ±100 for the full control effect; nearly all actives have a fitted effect of over 60% in size
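Compound-treated KB-V1 multidrug-resistant cells, 72 h, 37 degrees C; viability by CellTiter-Glo. Fitted qHTS curves give the values.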
MCF10A rereplic: A quantitative high throughput screen for small molecules that induce DNA re-replication in MCF 10a normal breast cells; MCF 10A DNA re-replication, Hoechst nuclear intensity, 48 h; Potency, µM (doses to about 46.1 µM), inactives show at the top dose activity, positive = re-replication, most hits filed as activators; 350,000 tested, 2.9% active; AID 624296, 2012; also: potency is read from the fitted curve at half-maximal effect; % of control where 0% means no effect; nearly all actives have a fitted effect of over 50% in size
D3 antag: qHTS of D3 Dopamine Receptor Antagonist: qHTS; D3R cells, DiscoveRx beta-arrestin luminescence, antagonist mode; hits give low values; max response, negative = inhibition, %; 360,000 tested, 2.5% active; in the data active = max response below about -50%; inconclusive = no clear call, values can overlap the other calls; also: % is scaled to controls: 0 for no effect and ±100 for the full control effect
Target sequence (P35462 whole entry, looked up): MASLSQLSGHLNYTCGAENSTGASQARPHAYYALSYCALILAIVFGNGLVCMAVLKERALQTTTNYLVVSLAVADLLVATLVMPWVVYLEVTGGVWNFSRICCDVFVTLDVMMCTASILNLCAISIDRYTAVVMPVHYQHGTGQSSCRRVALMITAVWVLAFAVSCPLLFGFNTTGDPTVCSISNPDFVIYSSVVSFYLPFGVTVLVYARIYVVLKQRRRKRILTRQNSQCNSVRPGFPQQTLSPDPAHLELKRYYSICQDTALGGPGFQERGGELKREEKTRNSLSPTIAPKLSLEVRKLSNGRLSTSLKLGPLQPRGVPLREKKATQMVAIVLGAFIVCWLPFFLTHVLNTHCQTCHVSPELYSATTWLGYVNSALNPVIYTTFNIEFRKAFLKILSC
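Cells plated overnight at 1500 cells/well, then exposed to library compounds with dopamine controls for 90 minutes at 37 degrees C. DiscoveRx reagent added for 30–60 minutes at room temperature; luminescence read, quantitative HTS format.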
KB-3-1 tox: qHTS assay for MDR1-selective chemotherapeutics: Primary screen using the parental adenocarcinoma cell KB-3-1. KB-3-1 viability, CellTiter-Glo ATP luminescence, 72 h. Potency, µM (highest dose often 46.1 µM), usual class: cytotoxic. 400,000 tested, 1.4% active. AID 1347075, 2019; also: potency is read from the fitted curve at half-maximal effect; % is scaled to controls: 0 for no effect and ±100 for the full control effect; nearly all actives have a fitted effect of over 60% in size
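Here the drug-naive KB-3-1 line serves as comparator for MDR sub-line selectivity; cells received compound titrations, 72 h at 37 °C, then CellTiter-Glo readout.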
SW480 rerep: A quantitative high throughput screen for small molecules that induce DNA re-replication in SW480 colon adenocarcinoma cells | SW480 DNA re-replication, Hoechst DNA content imaging, 48 h | Potency, µM (series often up to 46.1 µM), for inactives: top-dose re-replication activation, hits mostly activators | 340,000 tested, 1.8% active; also: potency is read from the fitted curve at half-maximal effect; % of control where 0% means no effect; nearly all actives have a fitted effect of over 55% in size
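Image-based read-out: total Hoechst fluorescence of nuclei (405 nm excitation, 500-530 nm emission), with hits raising the fraction of high-intensity nuclei. SW480 colon cells incubated 48 hr with compounds at 37 C.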
D3 ag: qHTS of D3 Dopamine Receptor Agonist: qHTS | D3R DiscoveRx beta-arrestin cells, luminescence, 90 min | AID 652048, 2013 | 410,000 tested, 0.58% active | max activation, % | D(3) dopamine receptor (Homo sapiens), P35462; in the data active = max activation above about 30%; also: 0% is about no effect
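Agonist-mode cell screen: cells plated at 1500/well and incubated overnight at 37 °C, then exposed to library compounds for 90 min at 37 °C. Detection reagent was added for 30–60 min at room temperature, and luminescence was read.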
The depositor's hits bear a star; i = inactive; ? = inconclusive; nt = no result given; ! = not confirmed by another sample; [ ] = another dose, or the depositor's remark. This is a sample that favours compounds with a hit; in the whole collection about 8.9% have one here. Unless noted, calls follow the shape of the dose curve; as a rule, active = well fitted curve in the direction sought with a large enough effect; inconclusive = small, poorly fitted or top-dose-only effect, or another doubt; inactive = no such curve, though single readings can be large; an effect the other way counts as inactive or inconclusive.

SMILES	KB-V1 cytotox	MCF10A rereplic	D3 antag	KB-3-1 tox	SW480 rerep	D3 ag
Cc1cc(-c2ccco2)c(C#N)c2nc3ccccc3n12	i	18µM*	3	?	9%	0
O=C(Nc1ccccc1SC(=O)c1ccccc1)c1ccccc1	i	nt	6	i	nt	3
Nc1ncc(-c2ccc(F)cc2)nc1N1CCN(CCO)CC1	i	nt	-21	i	nt	-14
Cc1cc(C)nc(NC(=O)CCCC(=O)O)c1	i	-4%	21	i	1%	0
CCCNC(=O)Nc1ccc2c(c1)N(C)C(=O)c1ccccc1S2	21µM*	11%	?	?	6%	-8
CC1Cc2cc(-c3csc(NC(=O)Cc4ccccc4)n3)ccc2N1S(C)(=O)=O (centres undefined)	3.3µM*	16%	12	21µM*	2%	0
CN(Cc1cccnc1)C(=O)Cc1ccc(NS(=O)(=O)c2cccc(C(F)(F)F)c2)cc1	i	?	3	i	-16%	5
Cc1cccc(C)c1NC(=O)CN(C)C(=O)c1ccc(OCc2ccccc2)cc1	i	nt	1	i	nt	0
CCCCN(Cc1ccco1)C(=O)Cn1ncc2c([nH]c3ccccc32)c1=O	i	nt	nt	i	nt	0
Oc1c(C(c2ccc(Cl)cc2)N2CCOCC2)sc2nc(-c3ccco3)nn12 (centres undefined)	i	nt	nt	i	nt	-2
COc1cc(OC)c(OC)cc1/C=C/c1nc2ccccc2o1	i	nt	nt	i	nt	nt
CCc1nnc(NS(=O)(=O)c2ccc(NC(=S)NC(=O)/C=C/c3ccc(OC)cc3)cc2)s1	i	14%	-73*	i	1%	-31
C#CC[N+](C)(C)CC#Cc1ccc(C)cc1	i	6%	-17	12µM*	-14%	-2
CCOC(=O)c1c(C)[nH]c(C)c1C(=O)COC(=O)c1sccc1C	18µM*	-2%	1	i	-4%	0
c1cnc2c(OCc3cn4cccnc4n3)cccc2c1	i	12µM*	?	i	-2%	-11
COc1ccc(NC(=O)C23CC4CC(C2)CC(n2cnc(Br)n2)(C4)C3)cc1Cl	9.2µM*	7%	-10	i	-2%	-7
O=C(COc1ccc(Cl)cc1)N(Cc1ccccc1)c1nc(-c2ccccc2)cs1	i	11%	-23	i	2%	-2
CC(C)(C)c1cc(CN2CCCC(O)C2)c(O)c(C(C)(C)C)c1 (centres undefined)	16µM*	129%	19	?	20%	2
CC1=Nc2ccccc2/C1=C/c1c(C)[nH]c2ccccc12	i	0.82µM*	-6	?	10µM*	3
CCCc1nn2c(=O)cc(COC(=O)c3ccccc3NC(=O)COc3ccccc3F)nc2s1	i	nt	nt	i	nt	-5
Cc1ccc2cc(COC(=O)C3CCCO3)c(=O)[nH]c2c1 (centres undefined)	12µM*	-2%	-27	?	-5%	-2
CN1CCN(CCCNC(=O)Cn2c(-c3cccs3)cc3cc(Cl)ccc32)CC1	i	nt	nt	i	nt	-14
O=C(Nc1ccc(F)cc1)c1ccc(CN2CCc3ccccc3C2)cc1	5.8µM*	1%	0	?	-5%	-8
O=C(Nc1ccc(F)cc1)c1nn(-c2ccccc2)c(=O)cc1Cl	?	?	?	4.6µM*	?	1
Cn1c2c(c(=O)c3ccccc31)CCCC2	i	?	12	i	5%	3
SMILES	KB-V1 cytotox	MCF10A rereplic	D3 antag	KB-3-1 tox	SW480 rerep	D3 ag
C/C(CCC(C)C)=N\Nc1ccc(S(N)(=O)=O)cc1[N+](=O)[O-]	i	?	-58*	i	8%	-8
CC(C)(C)n1ncc2c(=O)n(CC(=O)NCc3ccco3)cnc21	?	?	8	?	10%	2
CCOc1ccc(S(=O)(=O)NCCCn2ccnc2)cc1	?	23µM*	10	i	-8%	5
O=[N+]([O-])c1cc(/C=N/n2c(-c3cccnc3)n[nH]c2=S)ccc1Cl	i	?	-14	i	-2%	1
Cc1ccccc1OCC(=O)N/N=C/c1ccc([N+](=O)[O-])o1	i	23µM*	-6	i	1.2µM*	0
CCO[C@@H]1OC(C(=O)N2CCN(Cc3ccc4c(c3)OCO4)CC2)=C[C@H](c2ccc(C(F)(F)F)cc2)[C@H]1CCCO	26µM*	-1%	-23	?	-13%	10
COc1ccc(C(=O)c2sc(Nc3ccccc3)nc2N)cc1	13µM*!	?	-29	i	?	-3
CC(C)OCCCNC(=O)c1ccc(CN2CCc3ccccc3C2)cc1	i	15%	-67*	i	6%	-20
C(#Cc1ccccc1)CN1CCCCC1	i	-4%	?	i	-8%	-11
O=C1C(=O)N(Cc2ccccc2)C(=O)N1CCOc1ccccc1	?	13µM*	0	i	?	3
Cc1ccccc1-n1nc(CO)c(C(=O)NCCc2ccccc2)n1	nt	nt	nt	nt	nt	10
O=C(O)CCN1C(=O)c2ccc(NC(=O)c3cccs3)cc2C1=O	i	21µM*	25	i	11%	4
O=C(c1ccc(Cl)cc1)N1CCN(S(=O)(=O)/C=C/c2ccccc2)CC1	i	-2%	-5	23µM*	-24%	7
Cc1nc2ccn(Cc3cccs3)c(=O)c2cc1C(=O)N1CCN(c2ccccc2)CC1	i	nt	nt	i	nt	1
COc1ccc(Cl)cc1C(=O)NCC(c1ccco1)N1CCCC1 (centres undefined)	9.2µM*	9%	-81*	i	-4%	-56
CCCCn1c(SCc2ccccc2C#N)nc2c(sc3ccccc32)c1=O	i	nt	nt	i	nt	3
O=C(COC(=O)c1ccc2ccccc2n1)Nc1cccc(S(=O)(=O)NC2=NCCCCC2)c1	i	3%	-5	i	-14%	-3
Cc1ccc(CNC(=O)CCn2nc(-c3ccc(Cl)cc3)ccc2=O)cc1	23µM*	4%	31	i	-4%	12
COc1ccccc1-c1nnc(NC(=O)c2ccc(S(=O)(=O)N(C)Cc3ccccc3)cc2)o1	5.2µM*	?	-78*	?	21µM*	4
CCOc1ccccc1C(=O)N1CCN(c2cccc(Cl)c2)CC1	i	?	8	i	0.41µM*	-19

Assay outcomes deposited in PubChem by National Center for Advancing Translational Sciences (NCATS).
